According to the supplement of paper PMC11634586:

The compounds below were run on NCI-H1688 (assay: inhibition of cell viability relative to untreated control (fraction); higher = stronger growth inhibition, active = 0.5 or more). Conditions: 30 µM; 24 h.
Method: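 Natural product library (TargetMol, 640 compounds) screened on NCI-H1688 SCLC cells at 30 µM for 24 h; viability by CCK-8 absorbance at 450 nm, normalised to untreated control and expressed as inhibition rate (fraction). Compounds with >50% reduction in viability were selected as hits.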

SMILES | inhibition of cell viability
Cn1c(=O)c2c(ncn2CC(=O)O)n(C)c1=O [Theophylline-7-acetic acid] | -0.159 (inactive)
O=C(O)C1=CO[C@@H](O[C@@H]2O[C@H](CO)[C@@H](O)[C@H](O)[C@H]2O)[C@@H]2C(CO)=CC[C@H]12 [Geniposidic Acid] | -0.0628 (inactive)
C[C@@H]1O[C@@H](Oc2c(-c3cc(O)c(O)c(O)c3)oc3cc(O)cc(O)c3c2=O)[C@H](O)[C@H](O)[C@H]1O [Myricetrin] | -0.141 (inactive)
COc1ccc(C(C)=O)c(O)c1 [Paeonol] | 0.0334 (inactive)
Oc1cc(O)c2c(c1)O[C@H](c1cc(O)c(O)c(O)c1)[C@H](O)C2 [Epigallocatechin] | -0.059 (inactive)
CN[C@@H](C)[C@H]1[C@H](O)C[C@@]2(C)[C@@H]3CC[C@H]4C(C)(C)[C@@H](NC)CC[C@@]45C[C@@]35CC[C@]12C [Cyclovirobuxin D] | -0.0295 (inactive)
C=C1CC[C@@H]2[C@](C)(CO)[C@H](O)CC[C@@]2(C)[C@@H]1C/C=C1/C(=O)OC[C@H]1O [Andrographolide] | 0.853 (active)
O=C(O)/C=C/c1ccc(O)c(O)c1 [Caffeic Acid] | -0.0219 (inactive)
N[C@@H](Cc1c[nH]c2ccc(O)cc12)C(=O)O [5-hydroxytryptophan (5-HTP)] | -0.0946 (inactive)
CC(=O)[C@H]1CC[C@H]2[C@@H]3CCC4=CC(=O)CC[C@]4(C)[C@H]3CC[C@]12C [Progesterone] | -0.156 (inactive)
Oc1ccc(/C=C/c2cc(O)cc(O)c2)cc1 [Resveratrol] | 0.49 (inactive)
O=Cc1ccc(O)c(O)c1 [Protocatechualdehyde] | 0.314 (inactive)
CC(=O)[C@@]1(O)CC[C@H]2[C@@H]3CCC4=CC(=O)CC[C@]4(C)[C@H]3CC[C@@]21C [Hydroxyprogesterone] | 0.102 (inactive)
C=C(C)[C@@H]1CC=C(CO)CC1 [Perillyl alcohol] | 0.195 (inactive)
CC1(C)[C@@H](O[C@H]2O[C@H](C(=O)O)[C@@H](O)[C@H](O)[C@H]2O[C@@H]2O[C@H](C(=O)O)[C@@H](O)[C@H](O)[C@H]2O)CC[C@]2(C)[C@H]3C(=O)C=C4[C@@H]5C[C@@](C)(C(=O)O)CC[C@]5(C)CC[C@@]4(C)[C@]3(C)CC[C@@H]12 [Monoammonium glycyrrhizinate] | 0.346 (inactive)
Cc1ncc(CSSCc2cnc(C)c(O)c2CO)c(CO)c1O [Pyrithioxin] | 0.0153 (inactive)
OCC1OC(OC2C(CO)OC(O)C(O)C2O)C(O)C(O)C1O [D-Cellobiose] | -0.12 (inactive)
C[C@@H]1O[C@@H](O[C@@H]2[C@@H](O)[C@H](OCCc3ccc(O)c(O)c3)O[C@H](CO)[C@H]2OC(=O)/C=C/c2ccc(O)c(O)c2)[C@H](O)[C@H](O)[C@H]1O [Verbascoside] | 0.0855 (inactive)
NC(=O)CCC(N)C(=O)O (racemic) [DL-Glutamine] | -0.221 (inactive)
COC(=O)/C=C/c1ccc(O)cc1 [Methyl 4-hydroxycinnamate] | -0.109 (inactive)

SMILES | inhibition of cell viability
COc1cc(O)cc(OC)c1OC [3,4,5-Trimethoxyphenol] | 0.0652 (inactive)
CC(C)=CCC[C@](C)(O[C@@H]1O[C@H](CO[C@@H]2O[C@H](CO)[C@@H](O)[C@H](O)[C@H]2O)[C@@H](O)[C@H](O)[C@H]1O)[C@H]1CC[C@]2(C)[C@@H]1[C@H](O)C[C@@H]1[C@@]3(C)CC[C@H](O[C@@H]4O[C@H](CO)[C@@H](O)[C@H](O)[C@H]4O[C@@H]4O[C@H](CO)[C@@H](O)[C@H](O)[C@H]4O)C(C)(C)[C@@H]3CC[C@]12C [Ginsenoside Rb1] | -0.0384 (inactive)
COc1cc(CNC(=O)CCCC/C=C/C(C)C)ccc1O [Capsaicin] | 0.0438 (inactive)
CC(=O)N[C@H]1[C@H]([C@H](O)[C@H](O)CO)OC(O)(C(=O)O)C[C@@H]1O (stereo not given in full) [N-Acetylneuraminic acid] | -0.0072 (inactive)
C[C@]12CCC(=O)C=C1CC[C@@H]1[C@@H]2C(=O)C[C@@]2(C)[C@H]1CC[C@]2(O)C(=O)CO [Cortisone] | -0.215 (inactive)
N[C@H]1C(O)O[C@H](CO)[C@@H](O)[C@@H]1O (stereo not given in full) [Glucosamine] | -0.173 (inactive)
CC1(C)CCCC2(C)OC(=O)C=C12 (stereo not given) [Dihydroactinidiolide] | 0.194 (inactive)
O=C1c2c(O)cc(O)cc2O[C@H](c2cc(O)c(O)c(O)c2)[C@H]1O [Dihydromyricetin] | 0.596 (active)
C[C@H]1O[C@H](O[C@H]2[C@H](O)[C@@H](O)[C@@H](O[C@H]3[C@H](O)[C@@H](O)C(O)O[C@@H]3CO)O[C@@H]2CO)[C@H](O)[C@@H](O)[C@@H]1N[C@H]1C=C(CO)[C@@H](O)[C@H](O)[C@H]1O (stereo not given in full) [Acarbose] | -0.208 (inactive)
Nc1ncnc2c1ncn2[C@@H]1O[C@H](CO)[C@@H](O)[C@H]1O [Adenosine] | 0.189 (inactive)
O=C1C[C@@H](c2ccc(O[C@@H]3O[C@H](CO)[C@@H](O)[C@H](O)[C@H]3O)cc2)Oc2cc(O)ccc21 [Liquiritin] | 0.0621 (inactive)
Nc1ncnc2c1ncn2[C@@H]1O[C@H](COP(=O)(O)OP(=O)(O)OP(=O)(O)O)[C@@H](O)[C@H]1O [Adenosine disodium triphosphate] | 0.0565 (inactive)
COc1cc2c(=O)c(-c3ccc(O)cc3)coc2cc1O[C@@H]1O[C@H](CO)[C@@H](O)[C@H](O)[C@H]1O [Glycitin] | 0.491 (inactive)
COc1ccc(C2CC(=O)c3c(O)cc(OC4OC(COC5OC(C)C(O)C(O)C5O)C(O)C(O)C4O)cc3O2)cc1OC (stereo not given) [Methyl hesperidin] | 0.00735 (inactive)
CC1(C)CC[C@]2(C)CC[C@]3(C)C(=CC[C@@H]4[C@@]5(C)CC[C@@H](O)[C@](C)(C(=O)O)[C@@H]5CC[C@]43C)[C@@H]2C1 | 0.314 (inactive)
COc1c(C)c2c(c(O)c1C/C=C(\C)CCC(=O)O)C(=O)OC2 [Mycophenolic acid] | 0.841 (active)
OC[C@H]1O[C@H](O[C@H]2O[C@H](CO)[C@@H](O)[C@H](O)[C@H]2O)[C@H](O)[C@@H](O)[C@@H]1O [D-(+)-Trehalose dihydrate] | 0.249 (inactive)
CC[C@H]1OC(=O)[C@H](C)[C@@H](O[C@H]2C[C@@](C)(OC)[C@@H](O)[C@H](C)O2)[C@H](C)[C@@H](O[C@@H]2O[C@H](C)C[C@H](N(C)C)[C@H]2O)[C@](C)(O)C[C@@H](C)C(=O)[C@H](C)[C@@H](O)[C@]1(C)O [Erythromycin] | 0.0155 (inactive)
OC[C@H]1O[C@H](O)[C@H](O)[C@@H](O)[C@H]1O [Alpha-D-galactose] | 0.0334 (inactive)
O=c1cc[nH]c(=O)[nH]1 [Uracil] | -0.231 (inactive)
